The values below come from PubChem BioAssay (NCI).

Holding throughout (assay): NCI-60 one-dose screen, 48 h (100 = growth as untreated, 0 = no growth, -100 = all killed)
One experiment has as its system HCT-15 colon. Particulars: 10 µM unless noted.
The next experiment relates to HT29 colon. Particulars: 10 µM unless noted.
The next experiment concerns SNB-75 CNS. As to conditions: 10 µM unless noted.
Another experiment deals with SNB-19 CNS. Particulars: 10 µM unless noted.
Another experiment concerns U251 CNS. As to conditions: 10 µM unless noted.
A further experiment has as its system PC-3 prostate. As to conditions: 10 µM unless noted.
The test system of another experiment is SK-MEL-5 melanoma. Particulars: 10 µM unless noted.
For the next experiment, the system named is UACC-62 melanoma. Particulars: 10 µM unless noted.
In a further experiment the test system is LOX IMVI melanoma. As to conditions: 10 µM unless noted.
The next experiment relates to SK-MEL-28 melanoma. As to conditions: 10 µM unless noted.
A further experiment has as its system SK-MEL-2 melanoma. As to conditions: 10 µM unless noted.
In a further experiment the test system is EKVX NSCLC. Particulars: 10 µM unless noted.
The next experiment has as its system SN12C renal. As to conditions: 10 µM unless noted.
Another experiment deals with UO-31 renal. Particulars: 10 µM unless noted.
A further experiment deals with TK-10 renal. Particulars: 10 µM unless noted.
The next experiment concerns ACHN renal. Particulars: 10 µM unless noted.
In the next experiment the test system is CAKI-1 renal. Particulars: 10 µM.
The test system of another experiment is A498 renal. Particulars: 10 µM unless noted.
For another experiment, the system named is CCRF-CEM leukemia. Particulars: 10 µM unless noted.
In the next experiment the test system is MOLT-4 leukemia. Particulars: 10 µM unless noted.

The panel holds about 83,000 compounds, 20% with a hit somewhere; the sample as a whole holds those more often.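 Negative percent growth values reflect cell death: -40 means 40% of the cells present at the start died, and -100 means all died.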 Values without a mark were called inactive. Active and inactive are the calls of the source. Rule for the calls: active = growth percent below 10; inactive = the rest.

With `O=S(=O)(Nc1ccc(I)c(Cl)c1)c1ccc(-c2cnc(C3CC3)o2)cc1`, the growth with HCT-15 colon was 27.8%; with HT29 colon, 8.12% (active); in the experiment with SNB-75 CNS it was -13% (active); in the experiment on SNB-19 CNS it was 42.7%; with U251 CNS, 31%; with PC-3 prostate, 20.4%. In addition, the growth with SK-MEL-5 melanoma is 16.8%; in the experiment on UACC-62 melanoma it was 31.2%; in the experiment with LOX IMVI melanoma it was 36.1%; in the experiment on SK-MEL-28 melanoma it was 59.7%; in the experiment on SK-MEL-2 melanoma, 43.7%; in the experiment on EKVX NSCLC, 42.5%. Moreover, the growth was 42.9% in the experiment on SN12C renal; 51.7% in the experiment on UO-31 renal; 53.3% in the experiment on TK-10 renal; 41.5% with ACHN renal; 6.99% (active) with CAKI-1 renal; 2.08% (active) in the experiment with A498 renal. For the same compound, the results for the growth in the experiment with CCRF-CEM leukemia and with MOLT-4 leukemia were 14.1% and 29.2%, respectively.
Consider `Cn1ccnc1C(=O)/C=C/c1ccc(C(=O)Nc2ccc(NC(=O)CCNC(=O)c3csc(Br)n3)cc2)cc1`, for which the growth in the experiment with HCT-15 colon was 28.6%; in the experiment with HT29 colon, 13.2%; in the experiment with SNB-75 CNS, 71.2%; in the experiment on SNB-19 CNS, 60.6%; with U251 CNS, 23.9%; with PC-3 prostate, 48%. For the same compound, the growth with SK-MEL-5 melanoma was 98.8%; with UACC-62 melanoma, 68.3%; in the experiment on LOX IMVI melanoma it was 11.5%; with SK-MEL-28 melanoma it was 89.3%; in the experiment on SK-MEL-2 melanoma it was 109%; with EKVX NSCLC, 69.9%. The growth with SN12C renal was 40.2%; in the experiment on UO-31 renal, 46.6%; in the experiment with TK-10 renal it was 89.7%; in the experiment with ACHN renal, 61.8%; in the experiment on CAKI-1 renal, 29.3%; in the experiment with A498 renal it was 100%. In addition, the growth was 12.9% in the experiment with CCRF-CEM leukemia and 70.3% in the experiment with MOLT-4 leukemia.
For `C#C[C@]1(O)CC[C@H]2[C@@H]3CC=C4c5sc(Nc6cc(OC)ccc6OC)nc5CC[C@]4(C)[C@H]3CC[C@@]21C`, the growth in the experiment on HCT-15 colon was 10.3%; in the experiment on HT29 colon it was 21.1%; with SNB-75 CNS, 2.31% (active); with SNB-19 CNS, 38.3%; with U251 CNS it was 26.1%; with PC-3 prostate it was 18.9%. The growth was 6.5% (active) in the experiment on SK-MEL-5 melanoma; -14% (active) with UACC-62 melanoma; 5.19% (active) with LOX IMVI melanoma; -46.6% (active) in the experiment on SK-MEL-28 melanoma; 31.8% in the experiment with SK-MEL-2 melanoma; 42.9% with EKVX NSCLC. In addition, the growth with SN12C renal was 49%; with UO-31 renal, 12.8%; with TK-10 renal, 84.7%; with ACHN renal it was 36.5%; with CAKI-1 renal it was 28%; in the experiment with A498 renal it was -28.3% (active). In addition, the growth was 13.9% in the experiment on CCRF-CEM leukemia and -5.93% (active) in the experiment with MOLT-4 leukemia.
Take `COC(=O)[C@@]1(C)CC[C@]2(C)CC[C@]3(C)C(=CC(=O)[C@@H]4[C@@]5(C)Cc6c(n(CC#CCN7CCN(C)CC7)c7ccccc67)C(C)(C)[C@@H]5CC[C@]43C)[C@@H]2C1`: the growth in the experiment with HCT-15 colon was 2.6% (active); in the experiment on HT29 colon, 14.4%; in the experiment with SNB-75 CNS, 100%; in the experiment on SNB-19 CNS it was 54.3%; in the experiment with U251 CNS, 57.5%; in the experiment on PC-3 prostate, 62.1%. Moreover, the growth was 87.2% with SK-MEL-5 melanoma; 97.7% in the experiment on UACC-62 melanoma; -91.6% (active) in the experiment on LOX IMVI melanoma; 105% in the experiment on SK-MEL-28 melanoma; 101% with SK-MEL-2 melanoma; 92.4% in the experiment with EKVX NSCLC. The growth in the experiment on SN12C renal was 73.5%; with UO-31 renal, 65.7%; with TK-10 renal, 119%; in the experiment on ACHN renal, 89.4%; in the experiment on CAKI-1 renal, 64.7%; in the experiment on A498 renal, 112%. Also, the growth was 48% in the experiment with CCRF-CEM leukemia and 16.9% with MOLT-4 leukemia.
As for `O=S(=O)(Nc1cc(Cl)cc(Cl)c1)c1ccc(-c2cnc(C3CC3)o2)cc1`, the growth was 30.9% with HCT-15 colon; 12.1% in the experiment with HT29 colon; -1.98% (active) in the experiment on SNB-75 CNS; 42.9% in the experiment on SNB-19 CNS; 37.4% in the experiment with U251 CNS; 27% in the experiment on PC-3 prostate. The growth in the experiment with SK-MEL-5 melanoma was 36.9%; with UACC-62 melanoma, 39.1%; with LOX IMVI melanoma, 44.8%; in the experiment on SK-MEL-28 melanoma, 69.9%; in the experiment on SK-MEL-2 melanoma, 56.8%; in the experiment with EKVX NSCLC, 43.9%. The growth in the experiment with SN12C renal was 50.6%; with UO-31 renal, 53%; in the experiment with TK-10 renal, 76.1%; with ACHN renal, 53.3%; with CAKI-1 renal it was 11.8%; in the experiment on A498 renal, 15.7%. Besides, the growth in the experiment on CCRF-CEM leukemia was 17.2%; in the experiment with MOLT-4 leukemia it was 32.6%.
`O=C(O)c1ccc(-n2cc(CNc3ccc(Cl)cc3)c(-c3ccc(F)cc3)n2)cc1`: the growth with HCT-15 colon is 79.6%; in the experiment on HT29 colon, 112%; with SNB-75 CNS, 131%; in the experiment with SNB-19 CNS, 96.5%; in the experiment with U251 CNS it was 90.4%; in the experiment on PC-3 prostate, 89%. The growth was 84.8% in the experiment on SK-MEL-5 melanoma; 77.4% in the experiment on UACC-62 melanoma; 84.3% in the experiment on LOX IMVI melanoma; 95.6% with SK-MEL-28 melanoma; 99.1% in the experiment on SK-MEL-2 melanoma; 81.1% in the experiment with EKVX NSCLC. The growth was 99% with SN12C renal; 80.5% with UO-31 renal; 119% with TK-10 renal; 78.9% with ACHN renal; 83.8% in the experiment with CAKI-1 renal; 88.6% in the experiment on A498 renal. Further, the growth is 91.8% with CCRF-CEM leukemia and 85.4% with MOLT-4 leukemia.
In the case of `O=C(C[n+]1ccnc2ccccc21)c1ccc(O)c(O)c1`, the growth was 12.8% in the experiment with HCT-15 colon; 18.3% with HT29 colon; 98.2% with SNB-75 CNS; 80.8% in the experiment with SNB-19 CNS; 63.8% in the experiment on U251 CNS; 44.7% in the experiment on PC-3 prostate. Further, the growth was 81.6% in the experiment with SK-MEL-5 melanoma; 54.6% in the experiment with UACC-62 melanoma; 8.68% (active) in the experiment on LOX IMVI melanoma; 63.3% in the experiment on SK-MEL-28 melanoma; 77.7% in the experiment with SK-MEL-2 melanoma; 94.2% in the experiment on EKVX NSCLC. Further, the growth with SN12C renal is 59.5%; in the experiment with UO-31 renal, 40.3%; in the experiment on TK-10 renal it was 43.1%; in the experiment with ACHN renal, 17.8%; with CAKI-1 renal, 69.8%; with A498 renal it was 87.7%. The growth with CCRF-CEM leukemia was 4.57% (active); in the experiment on MOLT-4 leukemia, 11.6%.
In the case of `CC(C)(C)OC(=O)N1CCN(S(=O)(=O)/N=C2\NC(=O)NC2=C(Cl)Cl)CC1`, the growth in the experiment with HCT-15 colon is 10.9%; with HT29 colon, 106%; in the experiment with SNB-75 CNS, 99.9%; in the experiment with SNB-19 CNS it was 81.1%; in the experiment on U251 CNS it was 90.6%; in the experiment with PC-3 prostate, 97.5%. Further, the growth in the experiment on SK-MEL-5 melanoma is 95.9%; in the experiment on UACC-62 melanoma, 96.3%; in the experiment on LOX IMVI melanoma, 64.3%; with SK-MEL-28 melanoma, 85.7%; in the experiment on SK-MEL-2 melanoma, 88.9%; with EKVX NSCLC it was 90.8%. For the same compound, the growth in the experiment on SN12C renal was 91.7%; with UO-31 renal, 91.6%; in the experiment with TK-10 renal, 124%; in the experiment with ACHN renal, 99.5%; in the experiment on CAKI-1 renal it was 98.8%; with A498 renal, 83.7%. The results for the growth with CCRF-CEM leukemia and in the experiment with MOLT-4 leukemia were 29.4% and 89%, respectively.
